SMILES strings stand for the structures. The whole screen tested about 330,000 compounds, of which about 5,800 (1.8%) were called active. The sample as a whole holds a higher share of actives than the screen did. A number with no mark means an inactive call.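 How the source made its calls: active means inhibition above about 50% at the single tested dose (limit read from the data); inactive means the rest.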

The target of the test is Sentrin-specific protease 6 (Homo sapiens) (UniProt Q9GZR1). As to the kind of experiment: SENP6 protease inhibitors, primary screen, biochemical, luminescence, uHTS (AID 2599).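 Further: plate controls were DMSO wells with enzyme for no effect and DMSO wells lacking enzyme for full effect.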 The note with it: Recombinant SENP6 catalytic domain, aminoluciferin luminescence; at 10 µM; active compounds read high.
Chain of Sentrin-specific protease 6 (Homo sapiens) (Q9GZR1 628-1112 limits assumed): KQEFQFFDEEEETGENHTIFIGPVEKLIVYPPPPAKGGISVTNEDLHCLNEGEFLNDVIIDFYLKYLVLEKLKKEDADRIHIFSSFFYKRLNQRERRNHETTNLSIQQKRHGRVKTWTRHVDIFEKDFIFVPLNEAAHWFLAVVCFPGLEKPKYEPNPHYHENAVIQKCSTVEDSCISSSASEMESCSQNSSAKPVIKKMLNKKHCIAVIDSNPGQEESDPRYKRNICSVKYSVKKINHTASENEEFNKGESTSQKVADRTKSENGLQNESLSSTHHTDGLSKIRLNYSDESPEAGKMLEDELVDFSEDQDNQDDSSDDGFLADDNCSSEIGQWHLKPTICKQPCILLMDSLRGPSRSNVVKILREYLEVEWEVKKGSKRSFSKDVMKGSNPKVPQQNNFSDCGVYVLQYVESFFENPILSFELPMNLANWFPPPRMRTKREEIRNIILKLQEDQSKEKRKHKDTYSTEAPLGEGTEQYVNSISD
With `CC(=O)N1CCN(C(=O)c2cccc(S(=O)(=O)Nc3ccc(C)cc3)c2)CC1`, the inhibition is -4.46%. With `Cc1ccc(C(=O)N/N=C/c2cccc3ccccc23)cn1`, the inhibition is -7.6%. The figure for `CNC(C)C#Cc1ccc2sc3cc(OC)c(OC)cc3c(=O)c2c1` (stereo not drawn) is 78.2% (active). Take `Cc1csc(SCC(=O)Nc2sccc2C#N)n1`: the inhibition was 88.2% (active).

On to `O=C(Nc1nnc(S(=O)(=O)N2CCCCCC2)s1)c1cccc(Br)c1`, for which the inhibition is 75.4% (active).

As for `CC(=O)c1ccc(NC(=O)c2ccc3c(Cl)c4c(nc3c2)CCCC4)cc1`, the inhibition is -20.3%. The result for `Cn1ccc(=Nc2ccc(NC(=O)c3ccc(N=c4ccn(C)c5ccc([N+](=O)[O-])cc45)cc3)cc2)cc1` reads 0.718%. The result for `COc1cc(/C=C(\C#N)c2nc3ccccc3[nH]2)ccc1O` reads 92.4% (active). The figure for `CC1CCCC(C)N1C(=O)COC(=O)COc1ccccc1C#N` (stereo not drawn) is -21.9%; for `O=C(CC1C(=O)NCCN1Cc1ccc(-c2ccccc2)cc1)NCc1ccncc1` (stereo not drawn) it is -5.88%; for `C=CCOc1ccc(C2/C(=C(\O)c3c(C)[nH]c(C(=O)OC)c3C)C(=O)C(=O)N2CCN(C)C)cc1` (stereo not drawn) it is 9.74%. Take `OCCNc1nc(Nc2ccc(Cl)c(Cl)c2)nc2ccccc12`: the inhibition is 13.5%. The figure for `Cn1nc(-c2ccccc2)c(-c2nc(-c3ccc(Cl)cc3)no2)c1Cl` is 3.33%; for `CSc1cccc(NC(=S)N(C(C)C)C(C)c2ccccn2)c1` (stereo not drawn) it is 4.01%. The result for `COc1ccc(N2CCN(C(=O)c3ccc4c(Cl)c5c(nc4c3)CCCC5)CC2)cc1` reads -0.317%; that for `COc1ccc(-n2nnnc2CNC(=O)c2ccc3ccccc3c2)cc1`, -6.42%. The figure for `CC(=O)Nc1ccc(/C=N/NC(=O)c2cccs2)cc1` is 58.1% (active). For the compound `COc1ccc(CCc2nc(-c3cccs3)no2)cc1`, the inhibition was 19.7%. The result for `CC(=O)Nc1ccc(OC(=O)COc2ccc(Br)cc2)cc1` reads -9.28%; that for `Cc1ccc(O)c(NC(=O)c2cc(-c3ccco3)on2)c1`, 62.9% (active). The figure for `CC(C)C(=O)NCC(c1cccs1)S(=O)(=O)c1ccc(F)cc1` (stereo not drawn) is -1.5%. The figure for `CCc1c(C)nc2c(-c3ccccc3)c(C)nn2c1Nc1ccc(NC(C)=O)cc1` is -6.24%; for `O=C(NC1CCCCC1)c1cc(C2CC2)on1` it is -14.8%; for `CCOc1cc(/C=N/NC(=O)c2cc(-c3ccccc3)nc3ccccc23)ccc1O` it is 19.5%. Turning to `CC(OC(=O)c1ccc(S(=O)(=O)N2CCOCC2)cc1)c1ccccc1` (stereo not drawn), the inhibition is -4.11%. Consider `COc1cccc(NC(=O)N2CCC(NC(=O)C(Cc3cccc(C)c3)NC(C)=O)CC2)c1` (stereo not drawn), for which the inhibition is 20.6%. The result for `CC(OC(=O)c1ccc2ccccc2n1)C(=O)c1ccccc1` (stereo not drawn) reads 65.8% (active). The result for `O=C(Nc1ccc(NC(=O)c2ccco2)c(Cl)c1)c1cccc([N+](=O)[O-])c1` reads 14.1%; that for `CN1CCN(c2ccc(NC(=O)c3ccc4c(c3)OCCO4)cc2Cl)CC1`, 3.53%.

For `CC(C)(C)c1cc(C(=O)N/N=C/c2ccc([N+](=O)[O-])s2)n[nH]1`, the inhibition is 35.9%. The result for `CN(Cc1ccccc1)C(=O)C1CCCN(c2ncnc3c2nc2n3CCCCC2)C1` (stereo not drawn) reads -17.3%; that for `COCCN(CCOC)c1nc(N)c2c(N)nc3c(c2c1C#N)CC(=O)N3Cc1ccc(Cl)cc1`, 81.3% (active); that for `O=C(c1ccc2nc(N3CCOCC3)sc2c1)N1CCN(c2ccc(Cl)cc2)CC1`, -6.6%.

As to `CC(=O)C(CC(=O)N1CCCC1)C(=O)Nc1ccc(Cl)cc1` (stereo not drawn), the inhibition is -4.11%. The result for `CCOC(=O)c1ccc(Nc2cc3ccccc3c(=O)[nH]2)cc1` reads 85.9% (active); that for `S=c1[nH]nc(-c2cc(-c3ccccc3)n[nH]2)n1/N=C/c1c2ccccc2cc2ccccc12`, -3.75%. The result for `COc1cccc(-c2nnc(SCCOc3ccc4c(C)cc(=O)oc4c3)o2)c1` reads -18.6%. With `COc1ccc(C/C(C)=N/NC(=O)c2cc(C)oc2C)cc1`, the inhibition is -24.2%.

For `C/C(=N\NC(=O)c1ccc(C)cc1)C1C(=O)c2ccccc2C1=O`, the inhibition is 92.3% (active). The result for `C=CCN1CCN(C(=O)CCCc2ccccc2)CC1` reads 0.31%. The result for `COc1ccc([N+](=O)[O-])cc1-c1nc2ccccc2nc1-c1ccccc1` reads -3.14%; that for `O=C(Nc1ccccc1Cl)O/N=C(/c1ccccc1)c1ccccn1`, 5.09%; that for `CCCn1nnc(NC(=O)COc2ccc(CC)cc2)n1`, 1.27%. In the case of `O=C(/C=C/c1ccco1)NC(=S)Nc1ccccc1Br`, the inhibition is 6.12%. The figure for `C=C(C)CSc1nc(N)c2c3c(sc2n1)CCC3` is 1.28%. Take `CSC1=N/C(=C\C=C\c2cccs2)C(=O)S1`: the inhibition was 77.8% (active). The figure for `O=C(NCCCn1ccnc1)c1cc(-c2ccccc2)on1` is 13.4%.

Consider `Cc1cccc2c(=O)n3c(nc12)CCCCC3`, for which the inhibition is 9.44%. With `O=C(O)c1c(NC(=O)N2CCCC2)sc2c1CCCC2`, the inhibition was 9.21%. The result for `Cc1cccc(Nc2nc3c(S(=O)(=O)c4ccccc4)nnn3c3ccccc23)c1C` reads -2.12%; that for `O=C(O)c1ccc(N/N=C/c2ccc3ncccc3c2)cc1`, 101% (active); that for `O=C(/C=C/c1ccc2c(c1)OCO2)NCc1cn2cc(Cl)ccc2n1`, -4.65%. Regarding `Cc1cccc(NC(=O)c2cc(N3C(=O)CCC3=O)ccc2Cl)n1`, the inhibition is -4.72%. Turning to `CC(C)CNC(=O)c1cc(-c2ccc(Br)cc2)on1`, the inhibition is -1.36%.

Regarding `COc1ccc(/C=C2\SC(=O)N(CCC(=O)NC3CCS(=O)(=O)C3)C2=O)cc1` (stereo not drawn), the inhibition was 12.7%. The figure for `Cc1nn(C)cc1C(=O)c1ccccc1` is 0.575%. The result for `Cc1cc(C)n2nc(C(=O)Nc3cccc(S(=O)(=O)N4CCOCC4)c3)nc2n1` reads -2.51%.

`COc1ccc(C2=NN(c3nc4ccccc4s3)C(=O)C2)cc1`: the inhibition was 2.49%. The result for `Cc1oc2c(c1C(=O)N1CCOCC1)C(=O)c1ccccc1C2=O` reads 68.9% (active). The result for `O=C(CC(c1ccccc1)c1ccccc1)NCC(O)c1ccc([N+](=O)[O-])cc1` (stereo not drawn) reads -31.1%. `CCCCOc1ccc(-c2nnc(-c3ccco3)o2)cc1`: the inhibition was 67.2% (active). On to `O=C(c1ccc(OC2CCN(C/C=C/c3ccc(F)cc3)CC2)cc1)N1CCCCC1`, for which the inhibition was 0.618%.

As for `CCc1ccc(-c2cc(C(=O)NCc3ccco3)c3ccccc3n2)s1`, the inhibition is -10.2%. The result for `CC(C)OC(=O)C(C#N)c1nc2ccccc2nc1N1CCN(Cc2ccccc2)CC1` (stereo not drawn) reads 6.5%; that for `C=CCn1c(Cn2nnc3ccccc32)nnc1SCC(=O)N/N=C/c1cc(Br)cc(OC)c1O`, 20.6%.

With `CCn1c(=S)sc2c(=O)n(CC(=O)Nc3cccc(Br)c3)c(C)nc21`, the inhibition was 3.55%. The figure for `O=C(Nc1ccc2c(c1)OCCO2)C1CCCC1` is 15.1%; for `O=C(O)c1cc(Cl)c(Cl)cc1C(=O)Nc1cccc2ncccc12` it is 57% (active); for `Cc1nnc(CN(C)Cc2cn[nH]c2-c2ccc(-c3ccccc3)cc2)o1` it is -1.7%. The result for `COc1ccc(OC)c(-c2csc(-c3cccs3)n2)c1` reads -21.1%; that for `Oc1ccc(N=Cc2sc3ccccc3c2Cl)cc1`, 65.7% (active); that for `O=C(Nc1nnc(Cc2ccccc2)s1)c1cnccn1`, -4.43%.

For `O=C(NCC1CCCO1)c1cc2c(s1)CCCC2` (stereo not drawn), the inhibition is 6.51%. For the compound `O=C(O)c1ccc(/C=C2\SC(=S)N(NC(=O)c3ccc(Br)cc3)C2=O)cc1`, the inhibition is -7.64%. `C=CCNC(=S)NNc1ncnc2sc3c(c12)CC(C)(C)OC3`: the inhibition is -6.15%. As for `CC(=O)Nc1cccc(-c2csc(Nc3cccc(C)n3)n2)c1`, the inhibition is 91.9% (active). The figure for `CCOc1ccc(OCC)c(NC(=O)CCS(=O)(=O)c2ccc(C)cc2)c1` is -6.59%. The result for `c1c2c(cc3sc(N4CCCCC4)nc13)OCCO2` reads 7.27%. In the case of `CSc1ccccc1NC(=O)c1cc(Cl)sc1Cl`, the inhibition was -4.94%.

Take `N/C(=N\OC(=O)CC1CCCCC1)c1ccccc1`: the inhibition was 40.3%. As for `Cn1c(N)c(C(=O)COC(=O)/C=C/c2ccc(OC(F)F)cc2)c(=O)n(C)c1=O`, the inhibition is -13.8%. Take `Cc1ccc(NC(=O)[C@H](Cc2ccccc2)NC(=O)C2CCNCC2)cc1`: the inhibition was -5.94%. Regarding `CCOC(=O)c1ccc(NC(=O)c2cc(=O)[nH]c3ccccc23)cc1`, the inhibition is -1.31%.

Regarding `O=C(Nc1cccnc1Cl)c1cc(-c2ccccc2O)on1`, the inhibition was 17.2%. The figure for `COc1ccccc1C(=O)Nc1ccc(NC(=O)c2ccco2)c(C)c1` is 66.3% (active). The result for `COc1ccc(C(=O)Nc2cccc(S(C)(=O)=O)c2)cc1` reads -10.8%; that for `CC(=O)Oc1ccc(-c2nc3c(C)cccc3c(=O)o2)cc1`, 13.4%. The result for `O=C(Cc1ccc(Cl)cc1)NCc1nc(-c2ccccc2)no1` reads -9.63%; that for `COC(=O)c1cccc(C(=O)N2CCC(CCC(=O)NCc3ccc(F)cc3)CC2)c1`, 2.77%.

For `Cc1c(C(=O)NCCN(C)C)oc2ccc(S(=O)(=O)N3CCCC3)cc12`, the inhibition is 4.61%. The result for `Cc1ccc(C(=O)NNC(=O)c2ccc3c(c2)OCCO3)cc1` reads 16.5%. The figure for `Cc1c(Cl)cccc1NC(=O)Nc1ccc(C(=O)N2CCCC2)cc1` is 61.5% (active); for `N/C(=N\OC(=O)CCC1CCCCC1)c1ccccn1` it is 87.4% (active).

Consider `Cc1[nH]n(C)c(=O)c1N=Nc1ccc(S(C)(=O)=O)cc1`, for which the inhibition is -4.33%. The result for `CC(C)CCNC(=O)Cn1c(=O)oc2cc(S(=O)(=O)N3CC(C)CC(C)C3)ccc21` (stereo not drawn) reads 2.44%. In the case of `CN(C)C(CNC(=O)CCCOc1ccccc1)c1ccco1` (stereo not drawn), the inhibition is -5.38%.

`c1csc(-c2nc(-c3ccncc3)no2)c1`: the inhibition is 60.3% (active). As for `CCc1cc(C(=O)Nc2nnc(C3CC3)s2)sc1C`, the inhibition was -7.34%.

These data come from PubChem BioAssay AID2599 (Sanford-Burnham Center for Chemical Genomics, 2010).
